Assay outcomes from PubChem.
PfHsp90 set2 = growth inhibition of yeast expressing Plasmodium Hsp90 | S. cerevisiae expressing PfHsp90, BacTiter-Glo ATP, 48 h; yeast lacking PDR1 and PDR3 efflux regulators | inhibition, % at 9.4 µM | 310,000 tested, 0.32% active;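 active = every replicate shows inhibition above about 80%, whatever the replicate mean, limit read from the data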;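 also: 0% = DMSO neutral controls and 100% = 20 µM radicicol positive controls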
Calb FLC = affects C. albicans growth with fluconazole; 300,000 tested, 0.57% active; C. albicans CaCi-2 (fluconazole-resistant clinical isolate) + fluconazole, Alamar Blue growth, 48 h; AID 1979; growth inhibition, % (concentration not given with the values);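 active = growth inhibition above about 58% in most replicates, limit read from the data, passing the limit was not always enough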;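 also: all wells also contain fluconazole at 8 µg/ml as a sub-toxic cotreatment; 0% = median of DMSO wells and 100% = median of geldanamycin control wells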
TIM10 inh = TIM10 yeast growth inhibition; AID 463195; inhibition, % at 10 µM; 330,000 tested, 1.4% active; S. cerevisiae TIM10 strain growth, BacTiter-Glo luminescence, 24 h;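 active = inhibition of 40% or more at the single tested concentration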;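 also: wild-type TIM10 isogenic control strain grown at permissive 25 °C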
tim10-1 inh = inhibits growth of tim10-1 mutant yeast; S. cerevisiae tim10-1 ts strain growth, BacTiter-Glo, 24 h; 330,000 tested, 2.2% active; inhibition, % at 20 µM;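 active = inhibition of at least 40%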;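 also: mutant grown at 25 °C; 0% = DMSO wells with yeast and 100% = wells holding no yeast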
tim23-1 inh = growth inhibitors of tim23-1 mutant yeast; inhibition, % at 20 µM; S. cerevisiae tim23-1 growth, BacTiter-Glo luminescence, 24 h; 330,000 tested, 1.3% active; AID 463212;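 active = growth inhibition of the mutant yeast at or above 50%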;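 also: temperature-sensitive mutant grown at 25 °C; plate controls were DMSO-treated mutant yeast for no effect and medium wells lacking yeast for full effect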
SKKanGAS inh = SKKanGAS growth inhibition; S. pyogenes SKKanGAS, kanamycin growth, BacTiter-Glo, 6 h; 300,000 tested, 1.3% active; AID 1662; inhibition, % at 7.5 µM;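 active = mean replicate score, as percent of positive control median, at least 50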;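 also: strain carries kanamycin resistance gene driven by streptokinase promoter and grows in 40 µg/ml kanamycin; loss of luminescence reflects streptokinase promoter inhibition or plain growth inhibition; 0% = median of DMSO wells and 100% = positive control at its reference dose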
tim10-1 conf = confirmation of tim10-1 mutant yeast growth inhibitors | inhibition, % at 20 µM | shares compounds with tim10-1 inh | S. cerevisiae tim10-1 ts strain growth, BacTiter-Glo, 24 h | 7,400 tested, 56% active;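 active = inhibition of yeast growth at or above a set limit in either of two repeat tests at 20 µM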;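 also: tim10-1 mutant grown at permissive 25 °C to find synthetic lethal compounds; 0% = DMSO yeast wells and 100% = medium wells without yeast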
TIM10 conf = TIM10 yeast growth inhibition, confirmed; inhibition, % at 10 µM; shares compounds with TIM10 inh; S. cerevisiae tim10 strain growth, BacTiter-Glo luminescence, 24 h; 4,600 tested, 63% active;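 active = inhibition of yeast growth at or above a set limit in either of two replicates at 10 µM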;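 also: this counterscreen used the strain with wild-type TIM10; 0% = yeast with DMSO and 100% = medium wells lacking yeast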
tim23-1 confirm = confirmation of tim23-1 mutant yeast growth inhibitors | AID 463218 | shares compounds with tim23-1 inh | 4,400 tested, 83% active | S. cerevisiae tim23-1 growth, BacTiter-Glo luminescence, 24 h | inhibition, % at 20 µM;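 active = inhibition above about 39% in either of two replicate wells at 20 µM, limit read from the data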;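 also: temperature-sensitive tim23-1 mutant grown at 25 °C; 0% = DMSO wells with yeast and 100% = medium wells without yeast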
An asterisk follows results filed as active; / = not tested or not shown. This is a sample that favours compounds with a hit; in the whole collection about 4.7% have one here.

SMILES | PfHsp90 set2 | Calb FLC | TIM10 inh | tim10-1 inh | tim23-1 inh | SKKanGAS inh | tim10-1 conf | TIM10 conf | tim23-1 confirm
CCN(CC)c1nc(C(N)=O)cc(-c2ccccc2)n1 | -7 | 26 | 48* | 63* | 67* | -5 | 61* | 15 | 74*
CC(C)(C)NC(=O)C(c1ccc(Cl)cc1)N(Cc1ccco1)C(=O)CCl (stereo not drawn) | 17 | -3 | 37 | 53* | 51* | 1 | 38* | / | 48*
Cc1ccc(C(C)C)cc1NC(=O)Nc1ccc([N+](=O)[O-])cc1 | 32 | -6 | 69* | 76* | 75* | 88* | 79* | 67* | 83*
NS(=O)(=O)c1ccc(N2CCN(C(=O)c3ccco3)CC2)nc1 | -18 | / | 4 | 7 | 4 | / | / | / | /
O=C(Oc1c(CN2CCOCC2)cc(Cl)c2cccnc12)c1cccs1 | 15 | 101* | 42* | 47* | 36 | -1 | 41* | 26 | /
CC(Cc1cccs1)NC(=O)Nc1ccc(Cl)c(Cl)c1 (stereo not drawn) | -10 | -33 | 59* | 47* | 52* | 28 | 52* | 62* | 54*
CCCOc1ccc(C(=O)N/N=C/c2c[nH]c3ccc(Br)cc23)cc1 | 14 | 10 | 18 | 43* | 55* | 36 | 37* | / | 54*
Cc1nnc(-c2ccc(N3CCOCC3)c([N+](=O)[O-])c2)o1 | 3 | / | -11 | -6 | -1 | / | / | / | /
N#Cc1c([N+](=O)[O-])cc([N+](=O)[O-])cc1S(=O)(=O)Cc1ccccc1 | -6 | / | 54* | 62* | 67* | / | 61* | 64* | 87*
CNC(=O)c1nc(C)n(-c2ccc(Cl)cc2Cl)n1 | 0 | -7 | 6 | 1 | 3 | -7 | / | / | /
O=C(Oc1c(Cl)cc(Cl)c2cccnc12)c1ccco1 | 129* | 101* | 71* | 65* | 89* | 85* | 48* | 67* | 72*
C=CCNC(=O)/C(C#N)=C/c1cc(Br)ccc1OC | -10 | -19 | 83* | 78* | 88* | -16 | 84* | 91* | 71*
O=C1Nc2ccc(Cl)cc2/C1=C/C1CC=CCC1 (stereo not drawn) | 31 | -46 | 59* | 78* | 64* | -5 | 87* | 19 | 65*
C=C1CCc2c([nH]c3ccc(OCC(C)C)cc23)C1=O | -8 | 4 | 38 | 47* | 59* | -4 | 23 | / | 57*
COc1ccccc1NCC(O)Cn1c2ccccc2c2ccccc21 (stereo not drawn) | -50 | 19 | 42* | 52* | -23 | -12 | 29 | 40* | /
Clc1ccc(-c2n[nH]c3c2CCC3)cc1Cl | 17 | -8 | 49* | 56* | 59* | 88* | 49* | 57* | 8
Oc1ccc2ccccc2c1C1Nc2cccc3cccc(c23)N1 | -9 | 38 | 50* | 57* | 50* | 25 | 58* | 44* | 69*
O=Nc1c(O)n(Cc2ccc(Cl)cc2)c2ccccc12 | -38 | 42 | 32 | 35 | 14 | 8 | / | / | /
Cc1ccnc(NC(=O)CCC(=O)N(CC(=O)NCc2ccc(F)cc2)Cc2ccccc2)c1 | 0 | -9 | -12 | -4 | 12 | -3 | / | / | /
Cc1cc(C)nc(NS(=O)(=O)c2ccc(NC(=O)Cc3ccccc3)cc2)n1 | 14 | -9 | 2 | 12 | 9 | 6 | / | / | /
COc1ccc(Oc2ccc3c(C(F)(F)F)cc(C(F)(F)F)nc3n2)cc1 | -13 | 14 | 5 | 23 | 28 | -5 | / | / | /
Cc1cc(C(=O)NNC(=O)c2ccc(Cl)cc2)c2ccccc2n1 | 7 | / | 12 | 10 | 11 | / | / | / | /
COc1ccc(OC)c(C(C[N+](=O)[O-])c2c(C)cc3ccccn23)c1 (stereo not drawn) | -7 | 12 | 66* | 45* | 85* | -8 | 61* | 82* | 91*
Cc1n[nH]c(=O)c2c(NC(=O)CSc3nc4ccccc4c(=O)n3CCCO)oc(C)c12 | -12 | 0 | -3 | -15 | 6 | 3 | / | / | /
CC(Cc1cccs1)NC(=O)Nc1ccc(Cl)cc1 (stereo not drawn) | 6 | -27 | 13 | 36 | 25 | 16 | / | / | /
SMILES | PfHsp90 set2 | Calb FLC | TIM10 inh | tim10-1 inh | tim23-1 inh | SKKanGAS inh | tim10-1 conf | TIM10 conf | tim23-1 confirm
Cc1ccc(S(=O)(=O)Nc2cc(Cl)c(O)c3ncccc23)cc1 | 104* | -4 | 45* | 62* | 73* | 79* | 29 | 49* | 82*
COc1cccc2cc(C(=O)CS(=O)(=O)c3ccc(C(C)(C)C)cc3)c(=O)oc12 | 5 | 3 | 31 | 48* | 52* | 0 | 17 | / | 54*
Cc1ccccc1-c1cccc([C@@H]2C[C@H]3[C@H](CON3C)CN2Cc2ccccc2)c1 | -17 | / | / | / | / | / | / | / | /
O=C1/C(=C/c2cccc([N+](=O)[O-])c2)CCc2ccccc21 | -21 | 8 | 39 | 42* | 54* | 3 | 59* | / | 26
O=C(O)c1nn(CCOc2cccc(Br)c2)c(=O)c2ccccc12 | -17 | 0 | -13 | -21 | -11 | -6 | / | / | /
N/C(Cc1ccc([N+](=O)[O-])cc1)=N\OC(=O)COc1cccc2ccccc12 | -12 | -12 | 76* | 64* | 60* | -10 | 73* | 72* | 91*
CCNC(=S)NNC(=O)c1cc(-c2ccc(OCC)cc2)nc2ccccc12 | / | 17 | 34 | 86* | 78* | 43 | 66* | / | 86*
O=C(NN1C(=O)/C(=C\c2cccnc2)SC1=S)C(c1ccccc1)c1ccccc1 | -1 | 57 | 40* | 46* | 35 | 1 | 39* | -20 | /
Cn1cnnc1Sc1ccc(/C=C/C(=O)c2ccc(O)cc2)cc1[N+](=O)[O-] | 5 | 22 | 24 | 25 | 37 | -3 | / | / | /
CSc1ncc(Cl)c(C(=O)NCc2cccnc2)n1 | -16 | 0 | -5 | -1 | -4 | 0 | / | / | /
CCOC(=O)/C(C#N)=C/c1ccc(OC)c(OC)c1 | -2 | 8 | 0 | 2 | 11 | -2 | / | / | /
CCN=c1sc(C(=O)NCCc2ccccc2)cc(=O)n1CC | 4 | 26 | 43* | 51* | 66* | 5 | 48* | 11 | 52*
Cc1ccc(NC(=O)CN(C)C(=O)CSc2nnc(N)s2)cc1 | -7 | / | -7 | 5 | -10 | / | / | / | /
CO/N=C/c1ccc(Oc2ccc(C)cc2)c([N+](=O)[O-])c1 | 18 | 2 | 5 | 4 | 16 | 4 | / | / | /
Cn1nnc(NC(=S)NC(=O)c2cccc3c(Cl)cccc23)n1 | -36 | 6 | 11 | 49* | 52* | -15 | -2 | / | 39*
COc1ccc(CNC(=O)C[C@H]2C[C@H](C(=O)N3CCCCC3)[C@@]3(C)c4[nH]c5cc(CCC(=O)N(C)C)ccc5c4CCN3C2=O)cc1OC | -25 | / | 7 | -2 | 18 | / | / | / | /
O=C(NNc1nc2ccccc2s1)Nc1ccc(F)cc1 | -72 | -3 | 10 | 28 | 0 | -6 | / | / | /
